In the supplement of paper PMC9262897, “Low-cost anti-mycobacterial drug discovery using engineered E. coli” (Nature Communications, 2022):
Structures can show the parent of a compound that is named as a salt. ± gives the standard deviation of the averaged measurements.

Assays:
Experiment in all cases: growth (OD600 after 10 h); higher = more growth (less inhibition)
[1] = system: E. coli TESEC Alr+ wild-type control; details: compound 0.1 mM; raw OD600 reference: median of DMSO wells 0.241, cell-free background 0.041
Description: (§1)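 TESEC Mtb Alr E. coli, or the Alr+ wild-type control, in 384-well plates with Prestwick library compounds at 0.1 mM and 1% DMSO, across arabinose induction levels of 1E3 to 1E7 nM. Growth is read as OD600 after 10 h at 37 °C in triplicate biological replicates.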

E. coli TESEC Mtb Alr [2] = details: compound 0.1 mM
Description: as §1

E. coli TESEC Mtb Asd = details: compound 0.1 mM
Description: (§2)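 TESEC E. coli strains in which the native enzyme is deleted and replaced by arabinose-inducible Mtb Asd, DapB, CysH or TrpD, each grown in its selective medium. Strains were screened against the Prestwick library at 0.1 mM and 1% DMSO in 384-well format at low and high arabinose induction. Growth is read as OD600 after 10 h in triplicate.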

[3] = system: E. coli TESEC Alr+ wild-type control; details: compound 0.1 mM; raw OD600 reference: median of DMSO wells 0.49, cell-free background 0.052
Description: (§3)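 TESEC Mtb Alr E. coli (ΔaraC ΔtolC ΔentC Δalr ΔdadX, arabinose-inducible Mtb Alr) or the Alr+ wild-type control strain, grown in defined M9-fructose medium without D-alanine in 96-well plates with Prestwick library compounds at 0.1 mM and 1% DMSO. Low Alr induction is 0.1 µM arabinose and high induction is 10 mM arabinose.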

E. coli TESEC Mtb Alr [4] = details: compound 0.1 mM; remark: listed apart in the source
Description: as §3

E. coli TESEC Mtb DapB = details: compound 0.1 mM
Description: as §2

[5] = arabinose 1000 nM, raw OD600 reference: median of DMSO wells 0.294, cell-free background 0.041
[6] = arabinose 10000 nM, raw OD600 reference: median of DMSO wells 0.264, cell-free background 0.041
[7] = arabinose 100000 nM, raw OD600 reference: median of DMSO wells 0.201, cell-free background 0.041
[8] = arabinose 1000000 nM, raw OD600 reference: median of DMSO wells 0.193, cell-free background 0.041
[9] = arabinose 10000000 nM, raw OD600 reference: median of DMSO wells 0.146, cell-free background 0.041
[10] = arabinose induction (level): High, raw OD600 reference: median of DMSO wells 0.331, cell-free background 0.041
[11] = arabinose induction (level): Low, raw OD600 reference: median of DMSO wells 0.417, cell-free background 0.041
[12] = arabinose 100 nM, raw OD600 reference: median of DMSO wells 0.413, cell-free background 0.052
[13] = arabinose 10000000 nM, raw OD600 reference: median of DMSO wells […], cell-free background 0.052
[14] = arabinose induction (level): High, raw OD600 reference: median of DMSO wells […], cell-free background 0.041
[15] = arabinose induction (level): Low, raw OD600 reference: median of DMSO wells 0.227, cell-free background 0.041

Row | Compound | growth [1] | growth (E. coli TESEC Mtb Alr [2]; [5]) | growth (E. coli TESEC Mtb Alr [2]; [6]) | growth (E. coli TESEC Mtb Alr [2]; [7]) | growth (E. coli TESEC Mtb Alr [2]; [8]) | growth (E. coli TESEC Mtb Alr [2]; [9]) | growth (E. coli TESEC Mtb Asd; [10]) | growth (E. coli TESEC Mtb Asd; [11]) | growth [3] | growth (E. coli TESEC Mtb Alr [4]; [12]) | growth (E. coli TESEC Mtb Alr [4]; [13]) | growth (E. coli TESEC Mtb DapB; [14]) | growth (E. coli TESEC Mtb DapB; [15])
1 | CC1Cc2ccccc2N1NC(=O)c1ccc(Cl)c(S(N)(=O)=O)c1 (stereo unspecified) [Indapamide] | 0.225 ± 0.0038 | 0.278 ± 0.01 | 0.27 ± 0.011 | 0.191 ± 0.015 | 0.159 ± 0.0057 | 0.15 ± 0.009 | 0.224 ± 0.01 | 0.442 ± 0.03 | 0.497 ± 0.015 | 0.425 ± 0.014 | 0.336 ± 0.018 | – | –
2 | C[C@]12CC[C@@H]3c4ccc(O)cc4CC[C@H]3[C@@H]1CCC2=O [Estrone] | 0.185 ± 0.0043 | 0.249 ± 0.0084 | 0.23 ± 0.0023 | 0.187 ± 0.0045 | 0.153 ± 0.0041 | 0.129 ± 0.0036 | 0.281 ± 0.031 | 0.36 ± 0.074 | 0.511 ± 0.013 | 0.402 ± 0.011 | 0.291 ± 0.0057 | – | –
3 | CN1CCCCC1CCN1c2ccccc2Sc2ccc([S+](C)[O-])cc21 (stereo unspecified) [Mesoridazine besylate] | 0.169 ± 0.0023 | 0.24 ± 0.012 | 0.266 ± 0.0092 | 0.225 ± 0.032 | 0.131 ± 0.0058 | 0.149 ± 0.005 | 0.204 ± 0.023 | 0.339 ± 0.091 | 0.568 ± 0.023 | 0.403 ± 0.0065 | 0.3 ± 0.02 | – | –
4 | Cc1cc(-c2ccccc2)nnc1NCCN1CCOCC1 [Minaprine dihydrochloride] | 0.227 ± 0.0047 | 0.288 ± 0.011 | 0.25 ± 0.0072 | 0.182 ± 0.012 | 0.155 ± 0.004 | 0.156 ± 0.0078 | 0.212 ± 0.028 | 0.342 ± 0.074 | – | 0.409 ± 0.0057 | 0.318 ± 0.029 | 0.185 ± 0.0026 | 0.225 ± 0.045
5 | CC[N+](CC)(CC)CCC(O)(c1ccccc1)C1CCCCC1 (stereo unspecified) [Tridihexethyl chloride] | 0.2104 ± 0.0021 | 0.298 ± 0.015 | 0.2775 ± 0.0026 | 0.199 ± 0.019 | 0.185 ± 0.015 | 0.144 ± 0.0075 | 0.349 ± 0.028 | 0.369 ± 0.085 | – | 0.417 ± 0.0044 | 0.335 ± 0.018 | 0.207 ± 0.026 | 0.233 ± 0.037
6 | CC(C)NC(=N)NC(=N)Nc1ccc(Cl)cc1 [Proguanil hydrochloride] | 0.216 ± 0.0044 | 0.261 ± 0.006 | 0.275 ± 0.0087 | 0.176 ± 0.013 | 0.143 ± 0.0015 | 0.142 ± 0.0028 | 0.216 ± 0.048 | 0.31 ± 0.068 | 0.475 ± 0.012 | 0.422 ± 0.009 | 0.345 ± 0.019 | – | –
7 | Clc1ccc(C(Cn2ccnc2)OCc2c(Cl)cccc2Cl)c(Cl)c1 (stereo unspecified) [Isoconazole] | 0.0482 ± 0.00036 | 0.0445 ± 0.0043 | 0.247 ± 0.037 | 0.0465 ± 0.0023 | 0.105 ± 0.12 | 0.0545 ± 0.0038 | 0.152 ± 0.079 | 0.0562 ± 0.006 | 0.0722 ± 0.023 | 0.0651 ± 0.02 | 0.104 ± 0.075 | – | –
8 | CCCNC(C)C(=O)Nc1ccccc1C (stereo unspecified) [Prilocaine hydrochloride] | 0.234 ± 0.0054 | 0.275 ± 0.011 | 0.264 ± 0.0046 | 0.1867 ± 0.0018 | 0.167 ± 0.0054 | 0.136 ± 0.0076 | 0.322 ± 0.093 | 0.408 ± 0.031 | 0.493 ± 0.068 | 0.427 ± 0.012 | 0.333 ± 0.008 | – | –
9 | C=CCSCC1Nc2cc(Cl)c(S(N)(=O)=O)cc2S(=O)(=O)N1 (stereo unspecified) [Althiazide] | 0.244 ± 0.006 | 0.301 ± 0.019 | 0.2578 ± 0.0023 | 0.219 ± 0.016 | 0.183 ± 0.011 | 0.141 ± 0.0034 | 0.261 ± 0.052 | 0.441 ± 0.019 | – | 0.383 ± 0.006 | 0.326 ± 0.012 | 0.209 ± 0.0088 | 0.242 ± 0.018
10 | CC(C)[N+](C)(CCOC(=O)C1c2ccccc2Oc2ccccc21)C(C)C [Propantheline bromide] | 0.169 ± 0.0072 | 0.231 ± 0.025 | 0.269 ± 0.0034 | 0.155 ± 0.0034 | 0.153 ± 0.0025 | 0.132 ± 0.0019 | 0.233 ± 0.051 | 0.417 ± 0.047 | 0.644 ± 0.057 | 0.406 ± 0.011 | 0.32773 ± 0.00025 | – | –
11 | CNCCCC12CCC(c3ccccc31)c1ccccc12 [Maprotiline hydrochloride] | 0.269 ± 0.0086 | 0.256 ± 0.016 | 0.276 ± 0.0088 | 0.246 ± 0.032 | 0.134 ± 0.0037 | 0.169 ± 0.0019 | 0.197 ± 0.0097 | 0.164 ± 0.016 | – | 0.41 ± 0.0086 | 0.28 ± 0.013 | 0.1849 ± 0.0011 | 0.211 ± 0.011
12 | Nc1c(Br)cc(Br)cc1CN[C@H]1CC[C@H](O)CC1 [Ambroxol hydrochloride] | 0.202 ± 0.0077 | 0.256 ± 0.014 | 0.283 ± 0.0086 | 0.18 ± 0.031 | 0.1617 ± 0.0016 | 0.149 ± 0.0085 | 0.168 ± 0.021 | 0.318 ± 0.06 | 0.626 ± 0.055 | 0.406 ± 0.0096 | 0.312 ± 0.015 | – | –
13 | C=C1/C(=C\C=C2/CCC[C@]3(C)[C@@H]([C@H](C)/C=C/[C@@H](O)C4CC4)CC[C@@H]23)C[C@@H](O)C[C@@H]1O [Calcipotriene] | 0.0539 ± 0.0078 | 0.0502 ± 0.0045 | 0.0544 ± 0.0042 | 0.0504 ± 0.0018 | 0.0524 ± 0.0013 | 0.056 ± 0.0013 | 0.0646 ± 0.0023 | 0.0613 ± 0.0049 | 0.0607 ± 0.0046 | 0.234 ± 0.12 | 0.0671 ± 0.0016 | – | –
14 | C[C@H]1C[C@@H]2[C@H]([C@@H](O)C[C@@]3(C)[C@H]2CC[C@]3(O)C(=O)CO)[C@@]2(C)C=CC(=O)C=C12 [Methylprednisolone, 6-alpha] | 0.202 ± 0.0042 | 0.254 ± 0.013 | 0.243 ± 0.0096 | 0.1512 ± 0.0011 | 0.116 ± 0.0032 | 0.134 ± 0.0027 | 0.259 ± 0.024 | 0.475 ± 0.018 | 0.459 ± 0.028 | 0.431 ± 0.0047 | 0.295 ± 0.021 | – | –
15 | CCN(CC)C(=O)Nc1ccc(OCC(O)CNC(C)(C)C)c(C(C)=O)c1 (stereo unspecified) [Celiprolol HCl] | 0.215 ± 0.0023 | 0.292 ± 0.0042 | 0.247 ± 0.0042 | 0.221 ± 0.028 | 0.171 ± 0.0053 | 0.135 ± 0.0071 | 0.245 ± 0.048 | 0.341 ± 0.089 | 0.455 ± 0.027 | 0.421 ± 0.0097 | 0.356 ± 0.014 | – | –
16 | CCOC(=O)[C@@](C)(N)Cc1ccc(O)c(O)c1 [Methyldopate hydrochloride] | 0.106 ± 0.0036 | 0.159 ± 0.008 | 0.185 ± 0.011 | 0.116 ± 0.0072 | 0.0901 ± 0.0019 | 0.116 ± 0.0018 | 0.163 ± 0.024 | 0.276 ± 0.13 | 0.469 ± 0.013 | 0.405 ± 0.021 | 0.339 ± 0.022 | – | –
17 | O=c1oc2ccccc2c(O)c1Cc1c(O)c2ccccc2oc1=O [Dicumarol] | 0.178 ± 0.001 | 0.159 ± 0.0018 | 0.1609 ± 0.0012 | 0.149 ± 0.0042 | 0.0997 ± 0.0013 | 0.126 ± 0.0032 | 0.289 ± 0.049 | 0.262 ± 0.049 | 0.191 ± 0.025 | 0.128 ± 0.022 | 0.0655 ± 0.0074 | – | –
